Shown are actives, neighbours in structure and some others; about 3.3% of the full set was active somewhere.
Casp6 inh: human caspase-6 inhibitors, primary screen, biochemical, VEID-R110 fluorescence, single point, set 2. P55212. purified caspase-6, Z-VEID-R110 cleavage fluorescence. inhibition, % at 12.5 µM. actives 0.53% (n = 350,000). AID 686996, 2013;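 active = mean inhibition across replicates at least about 35%, with every replicate also reaching that limit, limit read from the data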
SIRT5 inh: SIRT5 desuccinylase inhibitors, primary screen, biochemical, fluorescence imaging, single point, set 5; NAD-dependent protein deacylase sirtuin-5, mitochondrial (Homo sapiens), Q9NXA8; inhibition, % at 15 µM; Purified SirT5, succinyl-peptide AMC, trypsin-coupled fluorescence; AID 652115, 2013; actives 1.1% (n = 330,000); in the data active = inhibition above about 15%
Target sequence (Q9NXA8 whole entry, looked up): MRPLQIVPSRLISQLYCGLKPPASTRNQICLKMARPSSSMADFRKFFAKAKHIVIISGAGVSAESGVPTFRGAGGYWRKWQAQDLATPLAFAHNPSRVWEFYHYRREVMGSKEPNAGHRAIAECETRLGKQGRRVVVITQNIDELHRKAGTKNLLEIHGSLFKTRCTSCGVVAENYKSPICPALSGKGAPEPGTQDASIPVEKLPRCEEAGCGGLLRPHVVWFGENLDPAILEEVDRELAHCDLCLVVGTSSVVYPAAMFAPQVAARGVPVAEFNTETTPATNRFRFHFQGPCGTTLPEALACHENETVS
FGF22 binding: binders of human FGF22 protein, primary screen, FGF22 synaptogenesis inhibitor project, biophysical, thermal shift, single point | Fibroblast growth factor 22 (Homo sapiens), Q9HCT0 | recombinant FGF22 thermal shift, SYPRO orange fluorescence; percent of sucrose octasulfate shift, DMSO zero | activity (Tm shift, normalised), % at 9.99 µM | actives 1.5% (n = 340,000) | AID 651658, 2012;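 active = mean Tm shift, scaled 0 neutral to 100 positive control, at about 1.3% or above, every replicate too, limit read from the data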
Target sequence (Q9HCT0 whole entry, looked up): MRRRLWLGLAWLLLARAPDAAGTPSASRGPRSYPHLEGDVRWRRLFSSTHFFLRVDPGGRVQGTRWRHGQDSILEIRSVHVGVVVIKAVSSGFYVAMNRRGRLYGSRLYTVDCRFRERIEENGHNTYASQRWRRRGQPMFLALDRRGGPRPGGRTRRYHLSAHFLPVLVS
GSIS activator: GLuc luminescence reporter in INS-1E cells, primary screen for activators of glucose-dependent secretion of insulin; actives 0.61% (n = 370,000); INS-1E GLuc reporter insulin secretion, 2-3 h; AID 743287, 2014; activation, % at 16.6 µM;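 active = lowest replicate activation of at least 40%, so every replicate reaches that level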
ERAP1 inh: human ERAP1 aminopeptidase inhibitors, primary screen, biochemical, single point, plate reader | Endoplasmic reticulum aminopeptidase 1 (Homo sapiens), Q9NZ08 | actives 0.15% (n = 340,000) | inhibition, % at 10.7 µM | recombinant ERAP1, Leu-AMC fluorescence, 60 min;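 active = mean replicate inhibition of at least 30%, or all replicates individually reaching that 30% level; inactive = mean below 30% and not every replicate reaching it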
Hits are given with their value; n = inactive; x = no result given.

SMILES	Casp6 inh	SIRT5 inh	FGF22 binding	GSIS activator	ERAP1 inh
Cc1ccc2c(c1)CCCN2C(=O)c1ccc2c(c1)OCO2	x	x	x	54	x
CC(C)NC(=O)N(C)C[C@@H]1OCCCC[C@@H](C)Oc2ccc(NS(=O)(=O)c3ccc(Cl)cc3)cc2C(=O)N([C@@H](C)CO)C[C@@H]1C	n	n	n	n	n
CSc1ccccc1C(=O)C1CCCN(Cc2c(C)n(C)n(-c3ccccc3)c2=O)C1 (configuration not stated)	n	n	n	n	n
Cn1c(=O)n(C)c2cc(NS(=O)(=O)c3ccc(Br)s3)ccc21	n	n	n	n	n
Cc1ccc(NC(=O)CN2C(=O)N/C(=C/c3ccccc3OCc3cccc(C(=O)O)c3)C2=O)cc1	n	n	x	n	n
C[C@@H]1CCCCO[C@@H](CN(C)Cc2ccccc2)[C@H](C)CN([C@H](C)CO)C(=O)c2cc(NC(=O)CCC(F)(F)F)ccc2O1	n	n	n	n	n
COc1ccc(CNC(=O)CCS(=O)(=O)c2ccc3c(c2)NC(=O)CS3)cc1	n	n	n	145	n
CCOc1ccccc1NC(=O)CCS(=O)(=O)c1ccc(OC)cc1	n	n	44	n	n
Cn1c(=O)n(C)c2cc(NS(=O)(=O)c3ccc(Cl)s3)ccc21	n	17.9	n	n	n
Cc1ccc(SCc2nc(N)nc(Nc3ccccc3C)n2)c(C)c1	n	n	43	n	n
C[C@@H]1CN([C@@H](C)CO)C(=O)c2cccc(NC(=O)c3nc4ccccc4s3)c2O[C@@H]1CN(C)Cc1ccc(C(F)(F)F)cc1	n	18	n	n	n
C[C@H]1CN([C@@H](C)CO)C(=O)c2cc(C#CC3CC3)cnc2O[C@H]1CN(C)C(=O)Nc1ccc(F)cc1	n	n	n	n	n
CCCC#Cc1ccc([C@@H]2[C@@H](CO)N3C(=O)CN(C(=O)NC4CCCC4)C[C@H]23)cc1	n	n	x	n	n
Cc1ccc(NC(=O)c2ccco2)c([N+](=O)[O-])c1	n	n	43	n	n
CNC(=O)Nc1ccc(S(N)(=O)=O)cc1	n	n	n	n	n
CCCNC(=O)C[C@H]1CC[C@H]2[C@@H](COC[C@@H](O)CN2C(=O)Nc2ccccc2OC)O1	n	n	n	n	n
COC(=O)C1=C(C)N(Cc2ccc(C(F)(F)F)cc2)C(=NCc2ccccc2)NC1c1cccc(F)c1 (configuration not stated)	n	x	44	671	n
CC=Cc1ccc2n(c1=O)C[C@@H]1[C@@H](CO)[C@H](C(=O)N3CCN(C)CC3)N(Cc3ccccc3F)[C@H]21 (mixture of isomers)	n	n	n	n	n
Cc1ccc2c(c1)c(-c1ccccc1)nc1nncn12	n	x	n	46	x
Cc1ccc(S(=O)(=O)Nc2c3ccccc3nc(=O)n2-c2ccccc2)cc1	x	x	x	59	x
c1ccc(CSc2ccc(-c3cccs3)nn2)nc1	n	n	43.7	n	n
C=CCn1c(=O)/c(=C\c2ccccn2)s/c1=C(/C#N)C(=O)NCC1CCCO1 (configuration not stated)	n	n	43	n	n
COC(=O)C[C@@H]1OC[C@H](C(C)C)N1S(=O)(=O)c1ccc(C)cc1	n	n	n	44.2	n
C[C@@H]1CCCCO[C@H](CN(C)S(=O)(=O)c2cccs2)[C@H](C)CN([C@@H](C)CO)C(=O)c2cc(NS(=O)(=O)c3ccc(F)cc3)ccc2O1	n	n	n	n	n
COc1ccc(NC(=O)N2CC(=O)N3[C@H](C2)[C@@H](c2ccc(-c4ccccc4)cc2)[C@@H]3CO)cc1	n	n	x	n	n
SMILES	Casp6 inh	SIRT5 inh	FGF22 binding	GSIS activator	ERAP1 inh
COc1ccccc1C(=O)NCCC(=O)Nc1ccncc1	n	n	n	n	n
CCN(CC(=O)Nc1ccc(NC(C)=O)cc1)C(=O)/C=C/c1ccccc1	n	n	n	n	n
Cc1ccccc1OCC(=O)Nc1ccccc1-c1ccccc1NC(=O)COc1ccccc1C	x	x	x	n	x
CCN1[C@H](C(=O)NCCc2ccccc2)[C@@H](CO)[C@@H]2Cn3c(ccc(C4=CCCC4)c3=O)[C@@H]21	n	n	n	n	n
CCOc1ccc(/C=C2\SC(=S)N(NS(=O)(=O)c3ccccc3)C2=O)cc1OC	n	n	n	62	x
C[C@@H]1CN([C@H](C)CO)C(=O)Cc2cc(NC(=O)CCCCCC(=O)Nc3ccccc3N)ccc2O[C@@H]1CN(C)C(=O)Nc1ccc2c(c1)OCO2	n	x	n	n	n
COc1ccccc1NC1=NC(C)(C)N=C(N)N1	x	x	x	n	x
COc1ccc(CCn2ccc(O)c(Cc3c(F)cccc3Cl)c2=O)cc1OC	n	n	n	43	n
O=C(CN1CCN(C(c2ccccc2)c2ccccc2)CC1)Nc1ccc(N2CCOCC2)cc1	n	n	43	n	n
Nc1ncnc2c1ncn2C1OC(CO)C(O)C1O (configuration not stated)	n	n	43	n	n
O=[N+]([O-])c1ccc2c(c1)nc1n2CCN(C2CCCCC2)C1	n	n	n	n	n
CCS(=O)(=O)N1CCC2(CC1)CN(S(=O)(=O)c1ccccc1)[C@H](CO)c1c2c2ccc(OC)cc2n1C	x	x	n	n	n
CCNC(=O)[C@@H]1[C@@H](CO)[C@@H]2Cn3c(ccc(-c4ccc(OC)cc4)c3=O)[C@H]1N2S(C)(=O)=O	n	n	n	n	n
COc1ccc(OC)c(S(=O)(=O)NCCc2ccccc2)c1	n	15.3	n	n	n
COc1ccc(/C=C2\SC(=O)NC2=S)cc1OC	45	n	n	n	n
COc1ccc(S(=O)(=O)Nc2ccc3c(c2)CC(=O)N([C@@H](C)CO)C[C@@H](C)[C@@H](CN(C)C(=O)Nc2ccc(F)cc2)O3)cc1	x	x	n	n	x
Cc1ccc(-c2cc(C(=O)NCc3cnn(C)c3)c3cc(Br)ccc3n2)cc1	x	x	x	335	x
C=CCn1c(SC(C)C(=O)NCc2ccc3c(c2)OCO3)nc2scc(-c3ccccc3)c2c1=O (configuration not stated)	x	x	x	n	x
CC(=O)c1cc2c(cc1C)CCCC2(C)C	n	n	n	43	n
O=C(Cc1ccc(Cl)cc1)Nc1ccc(CN2CCCCC2)cc1	n	80	n	n	x
